Measured values: PubChem BioAssay
Values joined by “and” are separate entries in the source; they are usually repeats but may differ in a detail not shown here. Equal entries are not always repeated. Active and inactive are the calls of the source.

Experiments:
Albumin (Bos taurus) = Albumin (Bos taurus) (UniProt P02769); assay: bovine serum albumin binders on microarray, profiling panel, artefact control for SMM control protein annotation, biochemical, small-molecule microarray, Alexa647 label, 635/667 nm fluorescence (AID 1118); settings: BSA-A647 binding, fluorescence 635 nm, higher = more signal;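 also: score merges 667 nm emission intensity and signal-to-noise per printed compound spot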
[1] = small-molecule microarray binders of probe aXIP, primary screen, biochemical, NeuroSMM set, 635/667 nm fluorescence (AID 1119); settings: higher = more signal, called active from +8 up or from −8 down;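 also: probe is the protein aXip251-270 applied at 1 µg/mL to compound-printed slides; binding of probe to printed compounds measured as 667 nm fluorescence plus signal to noise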
[2] = small-molecule binders of probe aNOTCH3, primary screen, biochemical, small-molecule microarray, 635/667 nm fluorescence (AID 1120); settings: higher = more signal;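 also: probe is a biotin-tagged antibody raised against NOTCH3 rather than NOTCH3 protein; score merges spot fluorescence near 667 nm with spot signal to noise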
[3] = small-molecule binders of probe aNOTCH2, primary screen, biochemical, small-molecule microarray, 635/667 nm fluorescence (AID 1121); settings: higher = more signal;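 also: score merges feature fluorescence read at 667 nm with its signal to noise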
[4] = molecular target: Carbonic anhydrase 2 (Homo sapiens) (UniProt P00918); assay: CAII small-molecule binders, profiling panel, biochemical, small-molecule microarray, Alexa647-labelled CAII (AID 1122); settings: CAII-A647 binding fluorescence, higher = more signal
[5] = COS7 lysate on small-molecule microarray, probe aHis, 635 nm (AID 1123); settings: COS7 cell lysate, fluorescence, higher = more signal;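 also: z-score combines 667nm fluorescence intensity with signal-to-noise per printed compound spot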
[6] = compound binding in COS7 lysate, probe aLAP1, primary screen, cell lysate, small-molecule microarray (AID 1124); settings: probe aLAP1, fluorescence, higher = more signal;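 also: lysate comes from COS7 cells expressing LAP1 and is applied at 0.3 µg/mL; score merges spot fluorescence near 667 nm with signal-to-noise over triplicate slides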
Sam68 (KHDRBS1) = assay: Sam68 small-molecule binders, primary screen, biochemical, small-molecule microarray, 635 nm fluorescence (AID 1125); settings: small-molecule microarray binding, higher = more signal;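 also: score merges 667 nm channel intensity with signal to noise over triplicate slides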
[7] = system: Chordin-like protein 2 (CHRDL2); assay: CHRDL2 small-molecule binders, primary screen, biochemical, small-molecule microarray, 635 nm fluorescence (AID 1126); settings: small-molecule microarray binding, fluorescence 635 nm; higher = more signal;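 also: printed compound slides probed with Chrdl2 protein at 4 µg/mL for 1 h at 4 C; score merges 667 nm emission intensity with signal to noise over three replicate slides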
[8] = molecular target: Concanavalin-A (Canavalia ensiformis) (UniProt P02866); assay: ConA small-molecule binders, primary screen, artefact control for SMM control protein annotation, biochemical, small-molecule microarray, Alexa647 label, 635 nm (AID 1127); settings: ConA-A647 binding fluorescence, higher = more signal;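 also: z combines 667 nm emission intensity with signal-to-noise across three replicate slides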
Chain of Concanavalin-A (Canavalia ensiformis) (P02866 whole entry, looked up): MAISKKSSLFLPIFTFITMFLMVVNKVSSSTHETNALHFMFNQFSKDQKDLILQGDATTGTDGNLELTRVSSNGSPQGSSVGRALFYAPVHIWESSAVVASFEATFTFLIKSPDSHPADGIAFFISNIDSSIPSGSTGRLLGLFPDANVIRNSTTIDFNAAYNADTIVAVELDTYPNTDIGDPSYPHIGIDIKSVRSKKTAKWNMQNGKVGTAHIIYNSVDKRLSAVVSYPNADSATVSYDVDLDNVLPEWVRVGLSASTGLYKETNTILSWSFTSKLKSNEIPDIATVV

Chain of Albumin (Bos taurus) (P02769 whole entry, looked up): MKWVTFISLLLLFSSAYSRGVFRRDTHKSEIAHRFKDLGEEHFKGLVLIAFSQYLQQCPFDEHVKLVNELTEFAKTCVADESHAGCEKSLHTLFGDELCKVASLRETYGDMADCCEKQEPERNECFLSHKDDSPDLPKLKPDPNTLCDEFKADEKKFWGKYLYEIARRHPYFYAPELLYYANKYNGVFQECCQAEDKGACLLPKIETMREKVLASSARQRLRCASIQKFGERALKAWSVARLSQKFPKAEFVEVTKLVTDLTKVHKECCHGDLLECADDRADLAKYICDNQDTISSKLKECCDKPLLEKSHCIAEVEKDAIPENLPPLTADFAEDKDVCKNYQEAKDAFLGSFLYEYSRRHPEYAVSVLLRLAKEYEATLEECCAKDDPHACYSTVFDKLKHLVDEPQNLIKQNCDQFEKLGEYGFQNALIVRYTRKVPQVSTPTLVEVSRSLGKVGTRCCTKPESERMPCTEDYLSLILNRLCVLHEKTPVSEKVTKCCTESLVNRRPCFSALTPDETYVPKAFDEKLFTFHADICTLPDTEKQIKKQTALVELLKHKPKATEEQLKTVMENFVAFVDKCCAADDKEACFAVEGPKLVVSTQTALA

Row | SMILES | composite z-score (Albumin (Bos taurus)) | composite Z-score [1] | composite z-score [2] | composite z-score [3] | composite z-score [4] | composite z-score [5] | composite z-score [6] | composite z-score (Sam68 (KHDRBS1)) | composite z-score [7] | composite z-score [8]
1 | C#CCN1C(/C=C/c2ccccc2)C(=O)OC[C@H]1c1ccccc1 (stereo not given in full) | -0.147 and 0.723 | -0.0965 (inactive) and 0.733 (inactive) | -0.0766 and 0.228 | -0.181 and -0.101 | -0.114 and 0.493 | 0.096 and 0.45 | -0.317 and 0.0886 | 0.224 and 0.889 | 0.852 and -0.0756 | -0.243 and 0.199
2 | CC[C@@H]1C(Sc2ccccc2)C(C(=O)O)[C@H](c2ccc(C)cc2)N1S(=O)(=O)c1ccc(C)cc1 (stereo not given in full) | 0.978 and 0.899 | 0.242 (inactive) and 1.85 (inactive) | 0.411 and -0.022 | 0.0739 and -0.0635 | 0.232 and 0.755 | 0.893 and 2.52 | 0.541 and 0.418 | 1.33 and 1.3 | -0.682 and -0.367 | 1.22 and 1.09
3 | CO[C@H]1COC(=O)[C@H](C)NC(=O)CC=C[C@@H](C)[C@H](OC)COC(=O)CC=C[C@@H]1C | -0.956 | 0.536 (inactive) | -0.0716 | -0.161 | -0.719 | -0.705 | -0.796 | -0.25 | 1.49 | -1.85
4 | CCOC(=O)[C@@H]1CC2O[C@]23C[C@@H]1C(=O)N1CCC[C@@H]1[C@H]3O[Si](C)(C)C(C)(C)C (stereo not given in full) | -0.8 and -0.548 | 0.223 (inactive) and 0.413 (inactive) | -0.11 and -0.128 | -0.2 and -0.0949 | -0.396 and 0.106 | -0.645 and 0.205 | -0.452 and 0.103 | -1.37 and -0.191 | 0.1 and -0.201 | -1.82 and -0.262
5 | COC(=O)c1c2oc(c1C(=O)OC)C(=O)N[C@@H](Cc1ccccc1)Cn1cc(nn1)C1(CCCCC1)NC(=O)N[C@H](CO)CC2 | -0.14 and 0.517 | 0.167 (inactive) and 0.77 (inactive) | 0.13 and 0.0613 | 0.0165 and -0.0761 | 0.713 and -0.0749 | 1.72 and 0.833 | 0.376 and 0.0667 | 1.08 and 0.939 | 0.518 and 0.124 | 0.634 and 0.427
6 | C[C@@H]1CC[C@@H](C(=O)O)N[C@H]1c1ccc(-c2ccco2)cc1 | 0.0852 | -0.122 (inactive) | 0.0458 | -0.16 | 0.812 | 0.01 | -0.103 | 0.108 | 1.1 | 0.529
7 | COC(=O)C1=C(C)N(Cc2ccccc2)C2=C3C(=O)N(C)C(=O)[C@@H]3[C@@](O)(C(=O)OC)C(=O)N2[C@@H]1c1ccccc1 | 0.0056 and 0.0685 | 0.204 (inactive) and -0.12 (inactive) | 0.134 and -0.101 | -0.151 and -0.0619 | 0.422 and -0.123 | -0.332 and -0.0088 | 1.36 and 0.499 | -0.239 and 0.267 | 0.37 and 0.38 | 0.17 and 0.178
8 | CCOC(=O)C[C@H]1[C@H](OC(=O)c2ccccc2-c2ccccc2)[C@@H](NC(=O)Cc2ccc(OC)cc2)c2cc(OCCCO)ccc2N1C(=O)Cc1ccc(OC)cc1 | 0.56 and -0.0815 | 0.376 (inactive) and -0.265 (inactive) | 0.23 and 0.0762 | 0.0922 and -0.189 | 0.285 and -0.324 | 0.324 and 0.46 | 0.621 and -0.153 | 0.821 and -0.28 | -0.362 and -0.24 | 0.712 and -1.55
9 | C=CCN(C(=O)C(c1cccs1)N(C(=O)/C=C\C(=O)O)c1c(Cl)cccc1CO)C(C)(C)C (stereo not given) | -0.693 and -0.455 | 0.0333 (inactive) and 0.242 (inactive) | -0.538 and -0.562 | -0.125 and -0.182 | 0.884 and 0.936 | -0.625 and -0.42 | -0.766 and -0.131 | -1.95 and -0.769 | -2.35 and -3.64 | -1.12 and -0.782
10 | Cc1ccc(S(=O)(=O)N[C@H]2COC(=O)[C@@H](C)COC(=O)[C@H](C)NC(=O)CC=C[C@H]2C)cc1 | -0.965 | 1.17 (inactive) | -0.0931 | -0.14 | -0.338 | -0.49 | -0.34 | 0.122 | 0.954 | -0.681
11 | C=CCN(Cc1ccccc1)C(=O)C(c1cccs1)N(C(=O)/C=C\C(=O)O)c1c(Cl)cccc1CO (stereo not given) | -0.248 and -1.84 | 0.0723 (inactive) and -1.07 (inactive) | -0.437 and -0.491 | -0.155 and -0.0772 | -0.393 and -0.843 | -0.665 and -0.537 | -0.657 and -0.277 | -0.84 and -2.12 | -1.64 and -2.62 | -1.52 and -1.86
12 | C=CCN(CCCCC)C(=O)C1N(CCCCCCO)C(=O)C2C(C(=O)O)C3C=CC21O3 (stereo not given) | -1.03 and 0.785 | 0.207 (inactive) and 0.382 (inactive) | -0.374 and -0.327 | 0.316 and -0.193 | 0.85 and 0.83 | 0.66 and 0.309 | 0.752 and -0.289 | -0.408 and -1.45 | -3.13 and -1.54 | -0.556 and -1.47
13 | CCCC[C@@H]1CN2[C@H](c3ccc(Br)cc3)[C@@H](C)CC[C@H]2C(=O)O1 | -0.102 and -0.193 | -0.0662 (inactive) and -0.0677 (inactive) | -0.17 and -0.0888 | -0.14 and -0.0316 | -0.199 and -0.139 | -0.263 and 0.0681 | 0.43 and 0.159 | -0.32 and 0.277 | 0.204 and 0.111 | 0.404 and -0.854
14 | COC(=O)C1=C(C)N(Cc2ccccc2)C2=C3C(=O)N(c4ccccc4)C(=O)[C@@H]3[C@@](O)(C(=O)OC)C(=O)N2[C@@H]1c1ccccc1 | 0.361 and 0.207 | 0.0519 (inactive) and 0.0894 (inactive) | 0.236 and 0.116 | -0.0767 and -0.101 | 0.46 and 0.7 | 0.241 and 0.608 | 0.171 and 0.983 | 0.462 and 1.13 | 0.513 and 0.402 | -0.196 and 0.475
